# Sa RN4220 lethal: kills Staphylococcus aureus RN4220 | S. aureus RN4220 growth, OD600, 16 h | inhibition, % (test concentration not listed) | actives 0.33% (n = 330,000) | AID 1259311; in the data active = inhibition above about 85%;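 also: plate controls were untreated cells for no effect and reference antibiotic for full effect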
# Sa ugtP lethal: compounds lethal to S. aureus RN4220 ugtP deletion mutant | OD600 growth, 16 h | growth inhibition, % (test concentration not listed) | actives 0.54% (n = 330,000); in the data active = growth inhibition above about 68%;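 also: plate controls were untreated wells for no effect and antibiotic for full effect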
# SSB-PriA inh: blocks PriA binding to SSB C-terminal tail; AlphaScreen SSBct-PriA binding, biotinylated peptide; inhibition, % at 33 µM; actives 0.6% (n = 430,000); in the data active = inhibition mostly above about 37%, no sharp cut-off; inactive = mostly below about 20%;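 also: plate controls were negative control peptide for no effect and reference peptide for full effect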
# Mtb hypoxia inh: inhibitors of hypoxia-regulated fluorescent reporter in Mycobacterium tuberculosis; M. tuberculosis hypoxia-regulated fluorescent reporter, fluorescence; fluorescence inhibition, % (no concentration beside the values); actives 0.1% (n = 300,000); in the data active = fluorescence inhibition mostly above about 23%, no sharp cut-off; inactive = mostly below about 17%
# The depositor's hits bear a star; x = no result shown; ! = not active in a repeat. This is a sample that favours compounds with a hit; in the whole collection about 1.1% have one here.
SMILES,Sa RN4220 lethal,Sa ugtP lethal,SSB-PriA inh,Mtb hypoxia inh
O=S(=O)(NCC1CCCN1c1ccccc1)c1ccc(OC(F)(F)F)cc1 (configuration not stated),x,x,18,x
c1ccc2c(c1)ccc1cccnc12,x,x,29,x
Cc1nc(-c2cccc(NC(=O)c3ccc(OCc4nc(C5CC5)cs4)cc3)c2)cs1,x,x,-1,x
CC(=O)N1CC(C(=O)Nc2cccc(NS(C)(=O)=O)c2)C1,x,x,-11,x
Cc1ccc(NC(=O)CC2SC(=NN=C3NC(=O)CS3)NC2=O)cc1 (configuration not stated),x,x,3,x
CCCCCOc1ccc(NC(=O)CSc2cccc3cccnc23)cc1,-10,0,79*,12
CC(=O)N1CCc2c(sc(NC(=O)c3ccc([N+](=O)[O-])o3)c2C#N)C1,16,90*,0,40*
COc1ccccc1N1CCN(Cc2ccc(OC)c(OC)c2OC)CC1,6,8,-11,9
COc1ccccc1-c1nc(C#N)c(N2CCN(c3ccccc3)CC2)o1,-5,-24,51*,13
COc1ccccc1-c1nc(C#N)c(N2CC(C)CC(C)C2)o1 (configuration not stated),3,2,-2,11
O=C(NCc1cccc(Cl)c1)c1cccc(S(=O)(=O)N2CCCCC2)c1,3,-3,-8,29*
CC1CCCN(S(=O)(=O)c2ccc(C(=O)Nc3nnc(Cc4cccs4)o3)cc2)C1 (configuration not stated),x,x,37*,x
O=[N+]([O-])c1ccc(O)c(C=Nc2ccc3nc(-c4ccccc4)[nH]c3c2)c1,88*,66,16,14
COc1cc(NC(=O)NCC(c2ccc3c(c2)CCN3C)N2CCOCC2)cc(OC)c1 (configuration not stated),x,x,7,x
CC1=CC(C)(C)Nc2ccccc21,5,7,53*!,7
Clc1nssc1=Nc1ccc(Br)cc1,7,12,13,10
N#CC(=NNc1ccc([N+](=O)[O-])cc1)C(N)=S,17,14,29,x
CCOC(=O)c1ccc(Oc2c(C)oc3c4c(ccc3c2=O)OCN(C2CCS(=O)(=O)C2)C4)cc1 (configuration not stated),x,x,38*,x
O=[N+]([O-])c1cc(C(F)(F)F)cc([N+](=O)[O-])c1NCCNC(=S)Nc1ccc(Cl)c(Cl)c1,99*,100*,-1,5
O=C(CCCS(=O)(=O)c1ccc(Cl)cc1)Nc1nc(-c2cccnc2)cs1,x,x,-6,x
CSC(=S)N/N=C(/c1ccccc1)c1ccccn1,x,x,108*,x
COC1=C(Br)C(=O)c2ncccc2C1=O,x,x,41*,x
O=C(NCCn1ccnc1C1CC1)Nc1cccs1,x,x,6,x
CC(C)(C)CC(=O)NCC1COC2(CCCCC2)O1 (configuration not stated),x,x,-13,x
CC(=O)OCC1=C(C(=O)O)N2C(=O)C(NC(=O)COc3ccc(F)cc3)C2SC1 (configuration not stated),100*,101*,6,37*
SMILES,Sa RN4220 lethal,Sa ugtP lethal,SSB-PriA inh,Mtb hypoxia inh
CC1CCCN(c2ccc([N+](=O)[O-])cc2C(=O)c2ccccc2)C1 (configuration not stated),-2,87*,4,12
O=C(NC(=S)N1CCN(c2ccc(Cl)cc2[N+](=O)[O-])CC1)c1cccs1,x,x,39*,x
O=C(c1csc(NS(=O)(=O)c2ccccc2)n1)N1CCN(c2ccccc2F)CC1,x,x,-1,x
O=C(NCC(c1cccs1)N1CCc2ccccc21)c1ccccc1[N+](=O)[O-] (configuration not stated),x,x,46*,x
O=C(Nc1cnc(-n2cccn2)nc1)Nc1ccc(F)c(Cl)c1,x,x,-23,x
CCOc1ccc(Cc2c(Cl)nc(SC)nc2OC)cc1,-3,83,-42,15
O=C(CN1CC(c2nc(-c3ccco3)no2)C1)Nc1cccc(C(F)(F)F)c1,x,x,2,x
CCCN1CCCc2cc(CCNC(=O)c3cccs3)ccc21,x,x,63*,x
CCCC1Oc2ccccc2C(=O)N(CC(=O)c2ccc(F)cc2)C1=O (configuration not stated),x,x,54*,x
O=C(c1ccco1)N1CCC2(CC1)OCCS2,x,x,2,x
CCCOc1ccc(CCCN=C(N)N)cc1Cl,37,101*,-1,7
Cc1nnc(SCC(=O)NNC(=O)COc2ccc(Cl)cc2)s1,2,8,8,1
Cc1cccc(-n2ncc3c(N(C)Cc4ccccc4)ncnc32)c1,-1,3,104*,9
O=C(Nc1ccc(Cl)cc1)Nc1ccc(Cl)c(Cl)c1,x,x,0,x
O=S(=O)(c1ccc2c(c1)CCCC2)N1CC[C@H](n2ccnn2)C1,x,x,-7,x
O=C(NCCc1csc(-n2cccn2)n1)c1nc2ccccc2s1,x,x,-18,x
CCOc1ccc2nc(N3CCCCCC3)sc2c1,7,50,-19,14
COc1ccccc1CN=Cc1[nH]c2ccc(Br)c(Cl)c2c1O,-4,2,0,-2
Cc1ccc(/C=C/S(=O)(=O)N2CC(c3nc4ccc(C)cc4[nH]3)C2)cc1,x,x,-12,x
Cn1nc(CN(Cc2ccco2)C(=O)N2CCN(S(C)(=O)=O)C2=O)c2c1CCC2,x,x,84*,x
CC1(c2ccccc2)CC(C)(C)N2C(=O)C(=O)c3cccc1c32 (configuration not stated),x,x,2,x
COc1ccccc1-n1c(/C=C/c2ccc(O)cc2)nc2ccccc2c1=O,-2,14,-3,-8
O=C1c2ccccc2C(=O)N1CCCCN(C(=O)c1ccc([N+](=O)[O-])o1)c1ccc(Cl)cc1,x,x,40*,x
C=CCNC(=O)C1CC1(c1cccc(C)c1)c1cccc(C)c1 (configuration not stated),2,-6,-4,9
Cc1onc(-c2c(Cl)cccc2Cl)c1C(=O)N[C@@H]1C(=O)N2[C@@H]1SC(C)(C)[C@@H]2C(=O)O,2,3,7,-12
SMILES,Sa RN4220 lethal,Sa ugtP lethal,SSB-PriA inh,Mtb hypoxia inh
Cc1cc(C)c2sc(N(CCN(C)C)C(=O)c3ccc4ccccc4c3)nc2c1,-4,-8,43*!,11
O=[N+]([O-])c1ncccc1OCc1ccc(-c2ccccc2)cc1,-1,89*,-2,-13
O=C(Nc1nc(-c2ccccn2)cs1)c1ccc(C(F)(F)F)cc1,x,x,31,x
Cc1ccc(-n2c(Cl)c(Cl)nc(Cl)c2=O)cc1,100*,100*,-8,1
O=C1c2ccccc2-c2cccc(NS(=O)(=O)c3ccc(C(F)(F)F)cc3)c21,97*,97*,-3,6
C#CCn1c(=NC(=O)c2ccnn2C)sc2cc(SC)ccc21,x,x,-7,x
CO[C@@H](CNC(=O)NCc1cccs1)c1ccco1,x,x,1,x
Cc1c(C)c([N+](=O)[O-])c(C)c(C)c1N,x,x,-6,x
CN1C(=O)c2cccc(NC(=O)c3ccc(Cl)s3)c2C1=O,x,x,-7,x
Cc1noc(C(=O)NCc2ccccc2)c1Cl,-1,15,104*,10

# Source: PubChem BioAssay (several laboratories)
